Our source for the composite z-score and z-score values is PubChem BioAssay.

“And” between values parts separate entries of the source, which are not always exact repeats. Equal entries are not always repeated. The source made the active and inactive calls.

Test [1] deals with Plasmodium falciparum Sir2 (PF13_0152, Sir2A). The test is described as follows: pfSir2 binders on small-molecule microarrays, primary screen, biochemical, small-molecule microarray, 635 nm fluorescence (AID 1098).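 Note: score merges spot fluorescence intensity with its signal-to-noise ratio.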 Conditions: small-molecule microarray binding, fluorescence 635 nm; higher = more signal.
The nature of test [2]: small-molecule microarray binders of probe aDKK1, primary screen, biochemical, biotinylated probe, 635/667 nm fluorescence (AID 1099).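 Note: score merges 667nm spot fluorescence with signal to noise across triplicate slides.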 As to conditions: higher = more signal.
Test [3] can be described thus: small-molecule microarray binders of probe aCHRDL2, primary screen, biochemical, biotinylated probe, 635/667 nm fluorescence (AID 1100). Conditions: higher = more signal.
Test [4] can be described thus: splicing luciferase reporter signal modulators, primary screen, spliceosome inhibition project, cell-based, HEK293, splice +/- reporter (AID 1101).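 Note: HEK293 cells carrying a splicing-competent luciferase reporter gene; test concentration not given here.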 Conditions: luminescence, 24 h, higher = more signal, called active from +8 up or from −8 down.
Test [5] deals with Fibroblast growth factor 10 (Homo sapiens) (UniProt O15520). Description: FGF10 binders on small-molecule microarrays, primary screen, biochemical, small-molecule microarray, 635 nm fluorescence (AID 1102). As to conditions: FGF10 binding, fluorescence 635 nm, higher = more signal.
In test [6] the test system is glycogen synthase kinase-3 (GSK3A per assay name; protocol says GSK3B). Description: GSK3 binders on small-molecule microarrays, primary screen, biochemical, small-molecule microarray, 635 nm fluorescence, GSK3A (AID 1103). Note: the record names both GSK3A and GSK3B. As to conditions: small-molecule microarray binding, fluorescence 635 nm; higher = more signal.
Test [7] has as its target Epidermal growth factor receptor (Homo sapiens) (UniProt P00533). Description: EGFR binders on small-molecule microarrays, primary screen, biochemical, small-molecule microarray, 635 nm fluorescence (AID 1104).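 Note: score merges 667 nm emission intensity with spot signal to noise over triplicate slides.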 As to conditions: EGFR binding, higher = more signal.
For test [8], the target named is Follistatin-related protein 3 (Homo sapiens) (UniProt O95633). Description: FSTL3 binders on small-molecule microarrays, primary screen, biochemical, small-molecule microarray, 635 nm fluorescence (AID 1105).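 Note: score merges emission near 667 nm and signal to noise per printed spot across three slides.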 As to conditions: FSTL3 binding, higher = more signal.
The target in test [9] is Dickkopf-related protein 1 (Homo sapiens) (UniProt O94907). The test is described as follows: DKK1 binders on small-molecule microarrays, primary screen, biochemical, small-molecule microarray, 635 nm fluorescence scan (AID 1106).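 Note: score merges emission near 667 nm with signal to noise over three replicate slides.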 Conditions: DKK1 binding, higher = more signal.
Test [10] deals with Inhibin beta A chain (activin A). The test is described as follows: INHBA (activin A) binders on microarrays, primary screen, biochemical, small-molecule microarray, 635 nm fluorescence scan (AID 1107).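 Note: mouse activin A protein probed at 4.33 µg/mL on printed slides; score merges bound-protein fluorescence near 667 nm with spot signal-to-noise.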 Conditions: small-molecule microarray binding, higher = more signal.
For test [11], the system named is Human papillomavirus type 1a protein E7 (residues 44-93). The test is described as follows: HPV1a E7 fragment binders on microarrays, primary screen, biochemical, small-molecule microarray, residues 44-93, 635 nm fluorescence (AID 1108).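 Note: E7 fragment applied at 1 µg/mL in TBST for 1 h at 4 C; score combines spot fluorescence with its signal to noise ratio.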 As to conditions: small-molecule microarray binding, fluorescence 635 nm; higher = more signal.
A short description of test [12]: modulators of HCV replicon luciferase signal, primary screen, HCV replication inhibitor project, Huh7 cells, luciferase reporter (AID 1109).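 Note: huh7 hepatoma cells harbouring a luciferase neomycin HCV replicon reporter; luciferase luminescence as measure of HCV replicon replication; test concentration not given here.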 As to conditions: 48 h, higher = more signal.
Test [13] has as its target Left-right determination factor 2 (Homo sapiens) (UniProt O00292). The test is described as follows: LEFTY2 binders on small-molecule microarrays, primary screen, biochemical, small-molecule microarray, 635 nm fluorescence scan (AID 1110). As to conditions: LEFTY2 binding, higher = more signal.
The target in test [14] is Calmodulin-1 (Homo sapiens) (UniProt P0DP23). The test is described as follows: CALM1 binders on microarrays, EGTA buffer, profiling panel, biochemical, small-molecule microarray, Cy5-labelled CALM1 (AID 1111).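 Note: labelled calmodulin applied in Tris saline Tween buffer holding calcium plus EGTA and DTT.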 As to conditions: Cy5-CALM1 binding fluorescence, higher = more signal.
The target is the same in test [15]. The test is described as follows: calcium-bound CALM1 binders on microarrays, profiling panel, artefact control for SMM control-protein annotation, biochemical, small-molecule microarray, Cy5-labelled CALM1, plus calcium (AID 1112).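 Note: score merges spot fluorescence with signal to noise from triplicate slides.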 As to conditions: Cy5-CALM1 binding fluorescence, higher = more signal.
Test [16] can be described thus: small-molecule microarray binders of probe aWnt5a, primary screen, biochemical, biotinylated probe, 635/667 nm fluorescence (AID 1113).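 Note: score merges 667 nm fluorescence intensity with signal-to-noise per printed feature.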 Conditions: higher = more signal.
Test [17] is described as follows: small-molecule microarray binders of probe aShh, primary screen, biochemical, biotinylated probe, 635/667 nm fluorescence (AID 1114).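 Note: probe is biotin-labelled aShh protein from a stem cell growth factor screen; measures binding of labelled protein to compounds printed on the slide; score merges feature fluorescence at 667 nm with signal-to-noise.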 As to conditions: higher = more signal.
Test [18] is described as follows: small-molecule microarray binders of probe aNog, primary screen, biochemical, biotinylated probe, 635/667 nm fluorescence (AID 1115).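 Note: probe is biotinylated aNog protein used at 0.15 µg/mL for 1 h at 4 C; z-score combines 667 nm fluorescence of each spot with its signal to noise.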 Conditions: higher = more signal.
Test [19] concerns the target Torsin-1A-interacting protein 1 (Homo sapiens) (UniProt Q5JTV8). Description: LAP1 binders from COS7 cell lysate, primary screen, small-molecule microarray, 635/667 nm fluorescence (AID 1116). Conditions: COS7-hLAP1 lysate binding, 635 nm fluorescence, higher = more signal.
Test [20] concerns the target Alpha-bungarotoxin (Bungarus multicinctus) (UniProt P60615). The test is described as follows: alpha-bungarotoxin binders on microarray, profiling panel, artefact control for SMM control protein annotation, biochemical, small-molecule microarray, Alexa647 label, 635/667 nm fluorescence (AID 1117). Conditions: alpha-BTX-A647 binding fluorescence, higher = more signal.

Chain of Left-right determination factor 2 (Homo sapiens) (O00292 whole entry, looked up): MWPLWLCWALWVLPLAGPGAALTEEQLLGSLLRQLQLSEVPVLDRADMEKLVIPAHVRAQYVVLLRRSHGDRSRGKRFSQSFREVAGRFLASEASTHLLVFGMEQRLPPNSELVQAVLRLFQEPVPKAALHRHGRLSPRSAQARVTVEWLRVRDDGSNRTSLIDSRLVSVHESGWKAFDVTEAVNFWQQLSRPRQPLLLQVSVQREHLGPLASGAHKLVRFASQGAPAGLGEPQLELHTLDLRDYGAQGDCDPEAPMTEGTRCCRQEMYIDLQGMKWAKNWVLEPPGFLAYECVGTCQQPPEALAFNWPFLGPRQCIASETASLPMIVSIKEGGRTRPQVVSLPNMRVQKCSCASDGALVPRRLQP
Chain of Epidermal growth factor receptor (Homo sapiens) (P00533 whole entry, looked up): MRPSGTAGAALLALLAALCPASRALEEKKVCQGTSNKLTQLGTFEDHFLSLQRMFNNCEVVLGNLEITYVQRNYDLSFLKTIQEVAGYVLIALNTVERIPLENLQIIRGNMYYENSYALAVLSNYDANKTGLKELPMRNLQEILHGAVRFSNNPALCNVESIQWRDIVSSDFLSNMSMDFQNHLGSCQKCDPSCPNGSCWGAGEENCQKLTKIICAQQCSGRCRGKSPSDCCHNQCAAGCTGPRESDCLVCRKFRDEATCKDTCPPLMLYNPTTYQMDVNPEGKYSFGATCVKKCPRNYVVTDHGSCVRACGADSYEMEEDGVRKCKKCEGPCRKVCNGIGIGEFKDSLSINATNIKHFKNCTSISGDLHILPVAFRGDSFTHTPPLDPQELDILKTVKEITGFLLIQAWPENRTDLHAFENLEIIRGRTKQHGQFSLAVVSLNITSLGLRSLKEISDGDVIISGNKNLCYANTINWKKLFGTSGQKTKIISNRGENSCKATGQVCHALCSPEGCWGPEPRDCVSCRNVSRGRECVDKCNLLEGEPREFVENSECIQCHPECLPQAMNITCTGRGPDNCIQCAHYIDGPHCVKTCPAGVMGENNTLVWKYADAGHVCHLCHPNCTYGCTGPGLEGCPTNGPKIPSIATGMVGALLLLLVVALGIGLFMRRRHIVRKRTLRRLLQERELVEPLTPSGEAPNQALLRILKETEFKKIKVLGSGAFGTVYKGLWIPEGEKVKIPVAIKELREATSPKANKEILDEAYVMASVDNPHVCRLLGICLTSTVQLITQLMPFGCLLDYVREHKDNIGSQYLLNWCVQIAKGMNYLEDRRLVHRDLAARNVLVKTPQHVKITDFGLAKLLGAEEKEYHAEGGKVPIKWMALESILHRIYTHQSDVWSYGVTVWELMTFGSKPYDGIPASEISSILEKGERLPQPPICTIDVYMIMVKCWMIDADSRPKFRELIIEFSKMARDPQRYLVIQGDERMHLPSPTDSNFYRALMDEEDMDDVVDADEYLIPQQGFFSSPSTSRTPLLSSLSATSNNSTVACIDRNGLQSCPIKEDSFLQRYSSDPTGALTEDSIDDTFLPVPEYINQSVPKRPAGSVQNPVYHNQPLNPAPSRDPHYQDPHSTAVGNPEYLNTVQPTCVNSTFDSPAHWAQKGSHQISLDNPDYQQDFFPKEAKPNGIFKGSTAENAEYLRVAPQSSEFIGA
Chain of Alpha-bungarotoxin (Bungarus multicinctus) (P60615 whole entry, looked up): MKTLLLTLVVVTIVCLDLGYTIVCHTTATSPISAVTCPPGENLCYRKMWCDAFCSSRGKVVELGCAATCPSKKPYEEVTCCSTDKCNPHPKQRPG
Chain of Dickkopf-related protein 1 (Homo sapiens) (O94907 whole entry, looked up): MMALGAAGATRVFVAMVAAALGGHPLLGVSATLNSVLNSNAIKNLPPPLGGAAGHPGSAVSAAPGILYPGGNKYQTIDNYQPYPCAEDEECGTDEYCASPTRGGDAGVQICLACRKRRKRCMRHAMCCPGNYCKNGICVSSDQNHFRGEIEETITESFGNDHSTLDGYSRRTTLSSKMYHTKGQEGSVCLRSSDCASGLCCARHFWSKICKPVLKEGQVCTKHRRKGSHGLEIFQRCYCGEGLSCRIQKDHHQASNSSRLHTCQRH
Chain of Fibroblast growth factor 10 (Homo sapiens) (O15520 whole entry, looked up): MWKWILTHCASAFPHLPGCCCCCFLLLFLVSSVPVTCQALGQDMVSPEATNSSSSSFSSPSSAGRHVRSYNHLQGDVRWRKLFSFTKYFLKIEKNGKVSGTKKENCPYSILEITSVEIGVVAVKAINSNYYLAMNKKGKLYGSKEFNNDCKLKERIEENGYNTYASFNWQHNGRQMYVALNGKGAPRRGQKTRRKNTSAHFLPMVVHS
Chain of Follistatin-related protein 3 (Homo sapiens) (O95633 whole entry, looked up): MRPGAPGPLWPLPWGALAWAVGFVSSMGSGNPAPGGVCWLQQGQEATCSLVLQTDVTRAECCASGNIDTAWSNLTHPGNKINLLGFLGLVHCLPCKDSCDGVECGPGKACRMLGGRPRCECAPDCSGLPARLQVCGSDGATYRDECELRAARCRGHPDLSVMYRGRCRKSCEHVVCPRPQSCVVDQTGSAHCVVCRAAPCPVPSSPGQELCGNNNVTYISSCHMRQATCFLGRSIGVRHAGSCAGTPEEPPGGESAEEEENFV
Chain of Torsin-1A-interacting protein 1 (Homo sapiens) (Q5JTV8 whole entry, looked up): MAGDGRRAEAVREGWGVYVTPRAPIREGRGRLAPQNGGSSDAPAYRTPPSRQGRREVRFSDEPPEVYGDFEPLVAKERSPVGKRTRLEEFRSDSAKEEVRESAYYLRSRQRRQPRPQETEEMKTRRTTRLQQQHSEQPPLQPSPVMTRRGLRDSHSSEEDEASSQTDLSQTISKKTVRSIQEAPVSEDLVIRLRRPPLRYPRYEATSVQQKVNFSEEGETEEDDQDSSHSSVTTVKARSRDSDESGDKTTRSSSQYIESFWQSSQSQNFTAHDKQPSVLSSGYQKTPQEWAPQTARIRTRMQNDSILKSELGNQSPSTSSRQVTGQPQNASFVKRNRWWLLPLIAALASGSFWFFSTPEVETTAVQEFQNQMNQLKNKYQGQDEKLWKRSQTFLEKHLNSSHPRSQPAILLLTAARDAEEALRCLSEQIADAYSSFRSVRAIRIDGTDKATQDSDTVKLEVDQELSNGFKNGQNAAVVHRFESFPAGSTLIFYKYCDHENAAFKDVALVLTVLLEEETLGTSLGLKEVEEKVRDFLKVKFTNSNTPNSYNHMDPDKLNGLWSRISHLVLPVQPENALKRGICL

Turning to `C=C[C@@H](OC)[C@H](O)c1ccc(OC)c(O)c1`, the composite z-score was -1.12 and 0.402 in [1]; -0.42 and -0.521 in test [2]; -0.6 and -0.0832 in test [3]; 0.146 and -0.514 in [5]; -0.374 and -0.669 in [6]; 0.526 and -1.08 in test [7]. Moreover, the composite z-score in test [8] is 0.878 and -0.9; in [9], 0.131 and -0.539; in [10], 1.27 and -0.492; in [11], -0.306 and -0.0635; in test [13], 0.861 and -0.46; in [14], -1.19 and -1.42. In addition, the composite z-score in test [15] was -0.799 and -0.187; in [16] it was -0.293 and -0.208; in test [17], -0.289 and -0.138; in test [18], -0.321 and -0.347; in test [19] it was 0.0742 and 0.111; in test [20], -0.397 and 0.989. Besides, the z-score in test [4] is -0.984 (inactive) and -1.14 (inactive); in [12], 0.552 and -0.127.

In the case of `C=CCN(CCCC)C(=O)C1N(c2c(Cl)cccc2CO)C(=O)C2C(C(=O)O)C3C=CC21O3` (stereo not given), the composite z-score was 0.934 and -0.194 in test [1]; 0.0215 and -0.0881 in [2]; 1.08 and 0.748 in test [3]; -0.613 and -1.38 in [5]; -2.1 and -0.938 in test [6]; -1.71 and -1.18 in [7]. Besides, the composite z-score in [8] was -2.37 and -1.28; in test [9], -2.46 and -2.71; in test [10] it was -1.41 and -0.0137; in test [11], -1.84 and 0.389; in [13] it was -3.23 and -2.18; in [14], -0.623 and -0.783. For the same compound, the composite z-score is 0.713 and -0.0889 in [15]; -0.144 and -0.0894 in test [16]; 0.151 and -0.279 in test [17]; 0.0107 and 0.242 in test [18]; -0.529 and -0.927 in [19]; -0.406 and -1.31 in test [20]. Besides, the z-score in test [4] was -0.786 (inactive) and -0.929 (inactive); in test [12], -0.325 and -0.567.

For `C=CC[C@@H](O)c1ccc(O)c2ccccc12`, the composite z-score was 1.35 and 1.41 in test [1]; -0.05 and -0.227 in [2]; -0.0013 and -0.333 in test [3]; 0.991 and 1.34 in [5]; 0.797 and 1.25 in test [6]; 1.33 and 1.15 in test [7]. Further, the composite z-score in test [8] is 1.2 and 1.43; in test [9], 0.817 and 1.14; in test [10], 1.38 and 0.954; in [11] it was 0.837 and 1.21; in [13] it was 0.723 and 0.901; in [14], -1.52 and -0.403. The composite z-score in test [15] was -1.59 and -1.41; in test [16], -0.101 and -0.0704; in [17], 0.296 and -0.0553; in test [18], -0.369 and -0.55; in [19] it was 0.848 and 0.0091; in [20] it was 2.05 and 1.17. The z-score in test [4] is -0.879 (inactive) and 3.08 (inactive); in test [12], -1.89 and -2.65.

With `C=CCN(CCCC)C(=O)C1N(CCCCCCO)C(=O)C2C(C(=O)O)C3C=CC21O3` (stereo not given), the composite z-score was 1.64 and 0.937 in [1]; -0.288 and -0.0191 in test [2]; 1.02 and 0.849 in [3]; -1.87 and -1.39 in [5]; -1.1 in test [6]; -1.93 and -1.35 in test [7]. The composite z-score was -2.74 and -2.04 in [8]; -2.67 and -3.18 in test [9]; -2.85 and -2.5 in test [10]; -0.498 and -0.27 in test [11]; -3.06 and -3.09 in test [13]; -0.494 and -0.605 in test [14]. Besides, the composite z-score in test [15] is 0.169 and 0.392; in test [16] it was -0.184 and -0.226; in test [17] it was 0.0048 and -0.138; in test [18] it was -0.349 and -0.318; in [19] it was -0.423 and 0.349; in [20], -1.1 and -1.81. For the same compound, the z-score was 0.671 (inactive) and -0.0103 (inactive) in test [4]; 0.227 and -0.883 in [12].

On to `C=CCN(CCCC)C(=O)C(c1cccs1)N(CCOCCO)C(=O)/C=C\C(=O)O` (stereo not given), for which the composite z-score in test [1] is 1.66 and -1.5; in [2], 0.103 and -0.18; in test [3], 0.792 and 0.161; in test [5] it was -1.19 and -0.522; in test [6], -1.39 and -0.479; in [7], -2.24 and -0.346. Further, the composite z-score in test [8] is -1.97 and -0.993; in test [9] it was -1.56 and -1.03; in test [10], -0.593 and 0.566; in test [11] it was -1 and -0.515; in [13], -2.21 and -0.742; in test [14], -0.501 and -0.702. The composite z-score is 0.988 and 0.502 in [15]; -0.193 and -0.096 in test [16]; -0.2 in [17]; 0.136 and 0.295 in [18]; 1.2 and 1.09 in [19]; -2.1 and 0.069 in test [20]. For the same compound, the z-score in [4] was -1.21 (inactive) and -1.32 (inactive); in [12] it was -0.166 and 0.999.
